{
  "source": "paper PMC5540273",
  "about": "(PLoS ONE, 2017);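 further: KINOMEscan kinase panel screen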",
  "data": [
    {"tested_on": "T1, MST1", "T1 construct": "gene STK4", "conditions": "concentration: 1 μM,replicates: in singlicate; n = 1", "units": {"%Inh": "%"}, "values": [
      {"compound": "O=C(Nc1cccc(Oc2ccc3nccn3n2)c1)Nc1cccc(C(F)(F)F)c1", "%Inh": 6},
      {"compound": "CN(c1ccccc1CNc1nc(Nc2ccc3c(c2)CC(=O)N3)ncc1C(F)(F)F)S(C)(=O)=O", "%Inh": 14},
      {"compound": "NC(=O)c1ccc(-c2cc3ncnc(SCC(=O)O)c3s2)cc1", "%Inh": 0},
      {"compound": "Cn1ccc2ncnc(Oc3ccc(NC(=O)Nc4cc(C(C)(C)C)on4)c(Cl)c3)c21", "%Inh": 0},
      {"compound": "COC(=O)Nc1nc2cc(Oc3ccc(NC(=O)Nc4cc(C(F)(F)F)ccc4Cl)cc3)ccc2[nH]1.Cl", "note": "[GW697465]", "%Inh": 0},
      {"compound": "COc1cc2c(Nc3ccc(NC(=O)c4ccccc4)cc3)ncnc2cc1OCCCN1CCOCC1", "note": "[GSK301329]", "%Inh": 16},
      {"compound": "C[C@@H]1CNc2c(sc3ccc4nc(-c5ccc(O)cc5)ccc4c23)C(=O)N1", "%Inh": 0},
      {"compound": "CN(c1cccc(CNc2nc(Nc3ccc4c(c3)CC(=O)N4)ncc2C(F)(F)F)c1)S(C)(=O)=O", "%Inh": 0},
      {"compound": "O=C(Nc1ccc(Oc2ccc3nc(NC(=O)C4CC4)cn3n2)c(F)c1)c1cccn(-c2ccccc2)c1=O", "%Inh": 0},
      {"compound": "Nc1nccc(-c2ccc3c(N)n[nH]c3c2)n1", "note": "[GSK1034945]", "%Inh": 3},
      {"compound": "CNC(=O)c1ccccc1Nc1nc(Nc2cccc(CS(C)(=O)=O)c2)ncc1C.O=CO", "note": "[GSK1520489]", "%Inh": 80},
      {"compound": "C[C@@H](Oc1cc(-n2cnc3cc(-c4ccncc4)ccc32)sc1C(N)=O)c1ccccc1Cl", "note": "[GSK479719]", "%Inh": 56},
      {"compound": "N#Cc1cccc(C(=O)NC2CCN(c3ccnc(Nc4ccc(F)cc4)n3)C2)c1", "note": "(stereo not shown) [GSK1379708]", "%Inh": 2},
      {"compound": "FC(F)(F)c1cc(Br)cc(Nc2nccc(-c3cnn4ncccc34)n2)c1", "note": "[GW810578]", "%Inh": 5},
      {"compound": "NC(=O)Nc1sc(-c2ccc(F)cc2)cc1C(N)=O", "note": "[GW789449]", "%Inh": 37},
      {"compound": "CC(=O)Nc1ccc(-c2cc3ncnc(SCC(=O)O)c3s2)cc1", "%Inh": 2},
      {"compound": "Cc1cccc2c(-c3ccncc3)c(-c3ccc(F)cc3)nn12.Cl", "note": "[GW461487]", "%Inh": 90.4},
      {"compound": "O=C1NCCc2[nH]c(-c3ccncc3)cc21", "%Inh": 3},
      {"compound": "CCn1c(-c2nonc2N)nc2cncc(CNC3CCNCC3)c21.Cl", "note": "[SB-747651]", "%Inh": 19},
      {"compound": "O=c1[nH]cc(-c2ccc(O)cc2)c2sc(-c3ccncc3)cc12", "note": "[GSK1033723]", "%Inh": 1},
      {"compound": "CCNCC(Cc1ccccc1)NC(=O)c1cc(Br)c(-c2ccnc3[nH]ccc23)s1.Cl.Cl", "note": "(stereo not shown) [GSK1383280]", "%Inh": 0},
      {"compound": "O=C(Nc1ccccc1)c1cccc(Oc2ccc3nccn3n2)c1", "%Inh": 25},
      {"compound": "Cl.c1ccc(Oc2ccc(Nc3ccnc4cc(-c5ccc(CN6CCNCC6)o5)ccc34)cc2)nc1", "note": "[GW567142]", "%Inh": 0},
      {"compound": "Cl.Nc1n[nH]c2cc(-c3ccccn3)ccc12", "note": "[GSK2189892]", "%Inh": 0},
      {"compound": "COc1ccc(Nc2nccc(N3CCC(NC(=O)c4cccc(C#N)c4)C3)n2)cc1", "note": "(stereo not shown) [GSK1379730]", "%Inh": 19},
      {"compound": "CC(C(=O)NC1CCN(c2ccnc(Nc3ccc(F)cc3)n2)C1)c1ccc(Cl)cc1", "note": "(stereo not shown) [GSK1379713]", "%Inh": 5},
      {"compound": "c1ccc(Oc2ccc(Nc3ccnc4ccc(-c5ccccn5)cc34)cc2)cc1", "note": "[GW407034]", "%Inh": 0},
      {"compound": "CS(=O)(=O)c1cccc(CNc2nc(Nc3ccc4c(c3)[C@@H]3C[C@@H]4CNC3=O)ncc2C(F)(F)F)c1", "%Inh": 0},
      {"compound": "COc1cccc(OC)c1C(=O)Nc1cccc(-c2nn3ccccc3c2-c2ccnc(Nc3cccc(F)c3)n2)c1", "note": "[GSK361065]", "%Inh": 20},
      {"compound": "COC(=O)c1cccc(NC(=O)NC2CCN(c3ccnc(Nc4cc(OC)c(OC)c(OC)c4)n3)C2)c1", "note": "(stereo not shown) [GSK1379767]", "%Inh": 6},
      {"compound": "CC(C)c1nc(-c2cccc(NS(=O)(=O)c3ccccc3)c2)c(-c2ccnc(Nc3ccc4c(c3)CN(C)CC4)n2)s1", "note": "[GSK1649598]", "%Inh": 67},
      {"compound": "C[C@@H]1CCN(C(=O)N2CCCC2)C[C@@H]1N(C)c1ncnc2[nH]ccc12", "%Inh": 100},
      {"compound": "CSc1nccc(-c2c(-c3ccc(F)cc3)ncn2CCCN2CCOCC2)n1.Cl", "note": "[SB-217146]", "%Inh": 0},
      {"compound": "COc1cc2nccc(Nc3ccc(Oc4ccccc4)cc3)c2cc1OC.Cl", "note": "[GI261656]", "%Inh": 0},
      {"compound": "Cc1ccc(Nc2ccnc(Nc3ccc4c(c3)CS(=O)(=O)C4)n2)cc1O.Cl", "note": "[GW579362]", "%Inh": 19},
      {"compound": "Cc1nnc(-c2ccc3occ(-c4ccc(S(C)=O)cc4)c3n2)o1", "note": "(stereo not shown)", "%Inh": 0},
      {"compound": "O=C(NOCC1CC1)c1cc(Br)c(F)c(F)c1Nc1ccc(I)cc1Cl", "%Inh": 3}
    ]}
  ]
}
